PubChem BioAssay (NCATS)
“And” between values parts separate entries of the source, which are not always exact repeats. Identical values can stand only once. Results filed as inconclusive are left out. The source made the active and inactive calls. Calls follow the shape of the dose curve; as a rule, active = well fitted cell-killing curve with a large enough effect; inconclusive = small, poorly fitted or top-dose-only effect; inactive = flat fitted curve, though single readings scatter.

Assay: Quantitative highthroughput screen to assess conditional lethalithy of P12 Ichikawa cells grown in RPMI1640 with untreated serum (RPMI+s) (AID 1963881); also: nearly all actives have a fitted effect of over 35% in size;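 as to viability: 100% = DMSO wells and 0% = empty wells without cells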
Details: ATP luminescence, 48 h; Potency: viability; series mostly up to 45.8 µM; viability: at the top concentration
Method in brief: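 Each medium arm—HPLM with 10% dialyzed FBS, or RPMI1640 with 5 mM glucose and 10% untreated or dialyzed FBS—was screened against an 11-point, 3-fold compound titration for 48 h at 37 °C, with CellTiter-Glo luminescence as endpoint.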
Potency is read from the fitted curve at half-maximal effect.

SMILES	viability	Potency
O=C1CC[C@@]2(O)[C@H]3Cc4ccc(O)c5c4[C@@]2(CCN3CC2CC2)[C@H]1O5	112% (inactive)	
O=P1(N(CCCl)CCCl)NCCCO1 (stereo not given)		14.8 µM (active)
CN1C(=O)COc2c(C(=O)NC3CN4CCC3CC4)cc(Cl)cc21 (stereo not given)	130% (inactive)	
CSCC[C@@H](NC(=O)[C@@H](Cc1ccccc1)NC(=O)CNC(=O)CNC(=O)[C@@H](N)Cc1ccc(O)cc1)C(=O)O	99% (inactive)	
CN1CCN(C(=O)O[C@H]2c3nccnc3C(=O)N2c2ccc(Cl)cn2)CC1	94.2% (inactive)	

Assay: Cellular viability qHTS for adrenocortical cancer (ACC) cell line SW-13 (AID 1963989); also: nearly all actives have a fitted effect of over 65% in size;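 as to activity (max response): cells grown in serum-free medium with ITS supplement; % is scaled to controls: 0 for no effect and ±100 for the full control effect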
Details: SW-13 ACC cells viability, CellTiter-Glo, 48 h; activity (max response): stronger effect = lower value
Method in brief: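 Compound titrations (up to 46 uM final, in DMSO) were applied to SW-13 cells for 48 h at 37C/5% CO2. Reading used CellTiter-Glo after 20 min at room temperature; fitted curves yielded IC50 and efficacy.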

SMILES	activity (max response)	Potency
CC(Cc1ccc(O)cc1)NCC(O)c1cc(O)cc(O)c1 (stereo not given)	10.9% (inactive)	
CN[C@@H](C)[C@H](O)c1ccccc1	-4.49% (inactive)	
Oc1cccc2cccnc12	-4.07% (inactive) and 11.1% (inactive)	
CCC1(c2ccccc2)CCC(=O)NC1=O (stereo not given)	7.87% (inactive)	
CC1NCCOC1c1ccccc1 (stereo not given)	-0.553% (inactive)	
C#CCN(C)[C@H](C)Cc1ccccc1	4.66% (inactive) and -4.85% (inactive)	
C[C@@H](N)[C@@H](O)c1ccccc1	3.81% (inactive)	
CN1[C@@H]2CC[C@H]1CC(OC(=O)c1cc(Cl)cc(Cl)c1)C2 (stereo not given in full)	-16.8% (inactive)	
O=C(O)c1ccc(=O)[nH]c1	7.49% (inactive)	
CC(C)(C)NCC(O)c1ccccc1Cl (stereo not given)	3.76% (inactive)	
NC(=O)OCCCc1ccccc1	11.5% (inactive)	
O=C1CC[C@@]2(O)[C@H]3Cc4ccc(O)c5c4[C@@]2(CCN3CC2CC2)[C@H]1O5	9.15% (inactive) and -5.08% (inactive)	
CCC1(CC)C(=O)C=CNC1=O	0.834% (inactive)	
CC(C)NCC(O)c1ccc([N+](=O)[O-])cc1 (stereo not given)	-6.95% (inactive)	
O=P1(N(CCCl)CCCl)NCCCO1 (stereo not given)	0.4% (inactive) and 11% (inactive)	
CCS(=O)(=O)C(C)(C)S(=O)(=O)CC	-10.9% (inactive)	
COC(=O)C1=CCCN(C)C1	1.83% (inactive)	

SMILES	activity (max response)	Potency
C=C1CC[C@@]2(O)[C@H]3Cc4ccc(O)c5c4[C@@]2(CCN3CC2CC2)[C@H]1O5	2.67% (inactive)	
Cn1c(CCCC(=O)O)nc2cc(N(CCCl)CCCl)ccc21	2.81% (inactive) and -9.72% (inactive)	
CCNc1nc(Cl)nc(NCC)n1	-2.51% (inactive)	
COC(=O)[C@@H](N)CCCN/C(N)=N/[N+](=O)[O-]	3% (inactive)	
CN1C(=O)COc2c(C(=O)NC3CN4CCC3CC4)cc(Cl)cc21 (stereo not given)	0.49% (inactive) and -6.93% (inactive)	
CCOC(=O)NC(C)(C)Cc1ccc(Cl)cc1	-3.94% (inactive)	
CCC(C(N)=O)N1CCCC1=O (stereo not given)	-1.47% (inactive)	
C=CCN1CC[C@]23c4c5ccc(O)c4O[C@H]2C(=O)CC[C@@]3(O)[C@H]1C5	-2.59% (inactive)	
CSCC[C@@H](NC(=O)[C@@H](Cc1ccccc1)NC(=O)CNC(=O)CNC(=O)[C@@H](N)Cc1ccc(O)cc1)C(=O)O	3.41% (inactive)	
CC(C)(C)NCC(O)c1cc(Cl)c(N)c(C(F)(F)F)c1 (stereo not given)	9.74% (inactive)	
N[C@@H]1C[C@H]1c1ccccc1	6.98% (inactive)	
CCCN(CCC)c1c([N+](=O)[O-])cc(S(N)(=O)=O)cc1[N+](=O)[O-]		7.94 µM (active)
CC(O)CN1CCN(CC(=O)[O-])CCN(CC(=O)[O-])CCN(CC(=O)[O-])CC1.[Gd+3] (stereo not given)	0.662% (inactive)	
NN=C(N)N	12.8% (inactive)	
CN1CCN(C(=O)O[C@H]2c3nccnc3C(=O)N2c2ccc(Cl)cn2)CC1	9.33% (inactive)	
CCCC(C)(COC(N)=O)COC(=O)NC(C)C (stereo not given)	8.8% (inactive)	

Assay: Cellular viability qHTS for adrenocortical cancer (ACC) cell line NCI-H295R (AID 1963990); also: nearly all actives have a fitted effect of over 60% in size;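 as to activity change, negative = viability loss: 0% = DMSO only wells and -100% = full killing with cytotoxic reference compound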
Details: CellTiter-Glo ATP luminescence, 48 h; series mostly up to 46.1 µM; activity change, negative = viability loss: at the top concentration
Method in brief: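 Readout: CellTiter-Glo luminescence, 20 min RT. Exposure: 48 h, 37C/5% CO2. Cells: NCI-H295R, ITS-DMEM serum-free. Range: up to 46 uM. Analysis: 4PL fit, IC50 plus efficacy.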

SMILES	activity change, negative = viability loss	Potency
CC(Cc1ccc(O)cc1)NCC(O)c1cc(O)cc(O)c1 (stereo not given)	-16.3% (inactive)	
CN[C@@H](C)[C@H](O)c1ccccc1	-2.39% (inactive)	
Oc1cccc2cccnc12	-14.6% (inactive)	
CCC1(c2ccccc2)CCC(=O)NC1=O (stereo not given)	-0.352% (inactive)	
CC1NCCOC1c1ccccc1 (stereo not given)	-1.27% (inactive)	
C#CCN(C)[C@H](C)Cc1ccccc1	-4.27% (inactive)	
C[C@@H](N)[C@@H](O)c1ccccc1	-17.2% (inactive)	
O=C(O)c1ccc(=O)[nH]c1	-1.53% (inactive)	
O=C1CC[C@@]2(O)[C@H]3Cc4ccc(O)c5c4[C@@]2(CCN3CC2CC2)[C@H]1O5		inactive
O=P1(N(CCCl)CCCl)NCCCO1 (stereo not given)		inactive
Cn1c(CCCC(=O)O)nc2cc(N(CCCl)CCCl)ccc21	-27.5% (inactive)	
CCNc1nc(Cl)nc(NCC)n1	-16.9% (inactive)	
COC(=O)[C@@H](N)CCCN/C(N)=N/[N+](=O)[O-]	-14% (inactive)	
CN1C(=O)COc2c(C(=O)NC3CN4CCC3CC4)cc(Cl)cc21 (stereo not given)		inactive
C=CCN1CC[C@]23c4c5ccc(O)c4O[C@H]2C(=O)CC[C@@]3(O)[C@H]1C5	0.895% (inactive)	
CSCC[C@@H](NC(=O)[C@@H](Cc1ccccc1)NC(=O)CNC(=O)CNC(=O)[C@@H](N)Cc1ccc(O)cc1)C(=O)O	-2.34% (inactive)	
CC(C)(C)NCC(O)c1cc(Cl)c(N)c(C(F)(F)F)c1 (stereo not given)	-2.94% (inactive)	
CCCN(CCC)c1c([N+](=O)[O-])cc(S(N)(=O)=O)cc1[N+](=O)[O-]		7.94 µM (active)
CC(O)CN1CCN(CC(=O)[O-])CCN(CC(=O)[O-])CCN(CC(=O)[O-])CC1.[Gd+3] (stereo not given)	2.64% (inactive)	
NN=C(N)N	-10.9% (inactive)	
CN1CCN(C(=O)O[C@H]2c3nccnc3C(=O)N2c2ccc(Cl)cn2)CC1	-2.62% (inactive)	
CCCC(C)(COC(N)=O)COC(=O)NC(C)C (stereo not given)	-12.7% (inactive)	
